Source: the supplement of paper PMC10849652
Targets with a hit are over-represented here; the source holds about 8,800 in all. About 0.5% of all pairs of compound and target were hits. Unmarked numbers belong to inactive results.

What was measured:
Test in all cases: log2 fold change, soluble protein after heating vs DMSO (PISA); higher = thermal stabilisation; K562 lysate, 10 uM; active = over 0.2 and 3.5 SD of the protein, either way, in both replicates (recomputed)
ibrutinib = compound: C=CC(=O)N1CCC[C@@H](n2nc(-c3ccc(Oc4ccccc4)cc3)c3c(N)ncnc32)C1 [ibrutinib]
How it was run: (§1)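 Pellets of K562 cells were dounce-homogenised in PBS pH 7.4 with 1 mM MgCl2, and the crude extract was held at 1 mg/mL protein for a 30 min treatment with 10 μM compound. Aliquots were heated for 3 min over 48°C-58°C and pooled before NP-40 was added to 0.5% at 4°C. The supernatant from 21,000xg for 90 min was quantified by TMTpro 16plex LC-MS/MS with channel sums equalised. Values are reported from duplicates as log-two fold change in thermal stability relative to solvent controls.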

[1] = compound: CC(=O)c1cnc2ccc(-c3cc(Cl)c(O)c(Cl)c3)nc2c1N[C@H]1CC[C@H](CN(C)C)CC1
How it was run: as §1

ralimetinib = compound: CC(C)(C)Cn1c(N)nc2ccc(-c3[nH]c(C(C)(C)C)nc3-c3ccc(F)cc3)nc21 [ralimetinib]
How it was run: as §1

[2] = compound: CC(C)(O)CC(=O)NCCn1ccc2ncnc(Nc3ccc(Oc4cccc(C(F)(F)F)c4)c(Cl)c3)c21
How it was run: as §1

[3] = compound: CC(C)C1=C2N=C(C=C(N2N=C1)NCC3=CC=CC=C3)NCCCCCCN
How it was run: as §1

[4] = compound: CC1=C(C(CC(=O)N1)C2=CC=C(C=C2)C(F)(F)F)C(=O)NC3=C(C=C4C(=C3)C=NN4)F
How it was run: as §1

[5] = compound: CC1=C(C2=C(C=C1)C(=O)C3=CC=CC=C3N2CCCN)C
How it was run: as §1

[6] = compound: CC1=C(C=C(C=C1)NC(=O)C2=CC(=CC=C2)C(C)(C)C#N)NC3=CC4=C(C=C3)N=CN(C4=O)C
How it was run: as §1

[7] = compound: CC1=C(C=C(C=C1)NC(=O)C2=CC(=CC=C2)N(C)C)NC(=O)C3=CC=C(C=C3)O
How it was run: as §1

[8] = compound: CC1=CC=C(C=C1)SC2=C3C=C(SC3=CN=C2)C(=O)N
How it was run: as §1

vemurafenib = compound: CCCS(=O)(=O)Nc1ccc(F)c(C(=O)c2c[nH]c3ncc(-c4ccc(Cl)cc4)cc23)c1F [vemurafenib]
How it was run: as §1

[9] = compound: CCCS(=O)(=O)Nc1ccc(F)c(C(=O)c2c[nH]c3ncc(Cl)cc23)c1F
How it was run: as §1

barasertib = compound: CCN(CCCOc1ccc2c(Nc3cc(CC(=O)Nc4cccc(F)c4)[nH]n3)ncnc2c1)CCOP(=O)(O)O [barasertib]
How it was run: as §1

[10] = compound: CC[C@@H]1C(=O)N(C)c2cnc(Nc3ccc(C(=O)NC4CCN(C)CC4)cc3OC)nc2N1C1CCCC1
How it was run: as §1

volasertib = compound: CC[C@@H]1C(=O)N(C)c2cnc(Nc3ccc(C(=O)N[C@H]4CC[C@H](N5CCN(CC6CC6)CC5)CC4)cc3OC)nc2N1C(C)C [volasertib]
How it was run: as §1

[11] = compound: CCn1c(C(=O)N(C2CC2)C2CC2)cc2c3c(ncn3C)c(Nc3cc(C)n(C)n3)nc21
How it was run: as §1

[12] = compound: CCn1cc(-c2ccnc3[nH]c(-c4cccc(CN(C)C)c4)cc23)c(-c2ccc(NC(=O)N(C)C)cc2)n1
How it was run: as §1

[13] = compound: CN1CCC(CNc2ccc3ncc(-c4cccc(OC(F)(F)F)c4)n3n2)CC1
How it was run: as §1

saracatinib = compound: CN1CCN(CCOc2cc(OC3CCOCC3)c3c(Nc4c(Cl)ccc5c4OCO5)ncnc3c2)CC1 [saracatinib]
How it was run: as §1

sotrastaurin = compound: CN1CCN(c2nc(C3=C(c4c[nH]c5ccccc45)C(=O)NC3=O)c3ccccc3n2)CC1 [sotrastaurin]
How it was run: as §1

UniProt P09543, sequence (P09543 whole entry, looked up): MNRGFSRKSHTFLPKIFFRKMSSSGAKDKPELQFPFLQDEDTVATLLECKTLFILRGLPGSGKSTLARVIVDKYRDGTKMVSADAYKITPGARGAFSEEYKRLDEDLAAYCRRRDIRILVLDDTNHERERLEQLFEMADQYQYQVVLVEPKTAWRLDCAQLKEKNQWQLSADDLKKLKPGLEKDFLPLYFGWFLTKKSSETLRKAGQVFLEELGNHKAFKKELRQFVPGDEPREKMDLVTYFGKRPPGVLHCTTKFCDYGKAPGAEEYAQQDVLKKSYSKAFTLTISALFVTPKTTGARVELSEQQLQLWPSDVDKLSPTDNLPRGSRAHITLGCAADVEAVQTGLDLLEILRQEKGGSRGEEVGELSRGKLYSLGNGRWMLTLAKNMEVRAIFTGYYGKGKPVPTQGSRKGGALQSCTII
UniProt Q99828, sequence (Q99828 whole entry, looked up): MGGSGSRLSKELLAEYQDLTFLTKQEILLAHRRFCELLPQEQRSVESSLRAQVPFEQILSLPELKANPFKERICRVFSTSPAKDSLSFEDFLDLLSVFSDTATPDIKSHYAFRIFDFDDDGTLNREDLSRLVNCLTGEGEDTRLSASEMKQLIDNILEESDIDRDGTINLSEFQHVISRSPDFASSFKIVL
UniProt Q07973, sequence (Q07973 whole entry, looked up): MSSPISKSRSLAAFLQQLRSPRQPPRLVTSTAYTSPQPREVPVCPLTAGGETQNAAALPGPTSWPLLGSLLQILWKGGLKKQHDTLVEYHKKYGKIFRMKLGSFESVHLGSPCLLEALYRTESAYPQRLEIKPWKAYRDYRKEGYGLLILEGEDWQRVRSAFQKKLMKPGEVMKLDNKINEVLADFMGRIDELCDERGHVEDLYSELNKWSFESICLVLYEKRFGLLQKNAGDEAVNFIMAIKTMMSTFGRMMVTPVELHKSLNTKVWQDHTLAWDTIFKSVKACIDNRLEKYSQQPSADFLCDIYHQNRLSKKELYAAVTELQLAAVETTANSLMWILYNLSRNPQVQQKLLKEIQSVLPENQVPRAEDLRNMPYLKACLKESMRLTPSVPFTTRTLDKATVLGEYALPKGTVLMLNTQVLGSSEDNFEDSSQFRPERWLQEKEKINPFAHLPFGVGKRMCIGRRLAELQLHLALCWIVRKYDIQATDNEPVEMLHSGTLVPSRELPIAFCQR
UniProt Q96BY6, sequence (Q96BY6 whole entry, looked up): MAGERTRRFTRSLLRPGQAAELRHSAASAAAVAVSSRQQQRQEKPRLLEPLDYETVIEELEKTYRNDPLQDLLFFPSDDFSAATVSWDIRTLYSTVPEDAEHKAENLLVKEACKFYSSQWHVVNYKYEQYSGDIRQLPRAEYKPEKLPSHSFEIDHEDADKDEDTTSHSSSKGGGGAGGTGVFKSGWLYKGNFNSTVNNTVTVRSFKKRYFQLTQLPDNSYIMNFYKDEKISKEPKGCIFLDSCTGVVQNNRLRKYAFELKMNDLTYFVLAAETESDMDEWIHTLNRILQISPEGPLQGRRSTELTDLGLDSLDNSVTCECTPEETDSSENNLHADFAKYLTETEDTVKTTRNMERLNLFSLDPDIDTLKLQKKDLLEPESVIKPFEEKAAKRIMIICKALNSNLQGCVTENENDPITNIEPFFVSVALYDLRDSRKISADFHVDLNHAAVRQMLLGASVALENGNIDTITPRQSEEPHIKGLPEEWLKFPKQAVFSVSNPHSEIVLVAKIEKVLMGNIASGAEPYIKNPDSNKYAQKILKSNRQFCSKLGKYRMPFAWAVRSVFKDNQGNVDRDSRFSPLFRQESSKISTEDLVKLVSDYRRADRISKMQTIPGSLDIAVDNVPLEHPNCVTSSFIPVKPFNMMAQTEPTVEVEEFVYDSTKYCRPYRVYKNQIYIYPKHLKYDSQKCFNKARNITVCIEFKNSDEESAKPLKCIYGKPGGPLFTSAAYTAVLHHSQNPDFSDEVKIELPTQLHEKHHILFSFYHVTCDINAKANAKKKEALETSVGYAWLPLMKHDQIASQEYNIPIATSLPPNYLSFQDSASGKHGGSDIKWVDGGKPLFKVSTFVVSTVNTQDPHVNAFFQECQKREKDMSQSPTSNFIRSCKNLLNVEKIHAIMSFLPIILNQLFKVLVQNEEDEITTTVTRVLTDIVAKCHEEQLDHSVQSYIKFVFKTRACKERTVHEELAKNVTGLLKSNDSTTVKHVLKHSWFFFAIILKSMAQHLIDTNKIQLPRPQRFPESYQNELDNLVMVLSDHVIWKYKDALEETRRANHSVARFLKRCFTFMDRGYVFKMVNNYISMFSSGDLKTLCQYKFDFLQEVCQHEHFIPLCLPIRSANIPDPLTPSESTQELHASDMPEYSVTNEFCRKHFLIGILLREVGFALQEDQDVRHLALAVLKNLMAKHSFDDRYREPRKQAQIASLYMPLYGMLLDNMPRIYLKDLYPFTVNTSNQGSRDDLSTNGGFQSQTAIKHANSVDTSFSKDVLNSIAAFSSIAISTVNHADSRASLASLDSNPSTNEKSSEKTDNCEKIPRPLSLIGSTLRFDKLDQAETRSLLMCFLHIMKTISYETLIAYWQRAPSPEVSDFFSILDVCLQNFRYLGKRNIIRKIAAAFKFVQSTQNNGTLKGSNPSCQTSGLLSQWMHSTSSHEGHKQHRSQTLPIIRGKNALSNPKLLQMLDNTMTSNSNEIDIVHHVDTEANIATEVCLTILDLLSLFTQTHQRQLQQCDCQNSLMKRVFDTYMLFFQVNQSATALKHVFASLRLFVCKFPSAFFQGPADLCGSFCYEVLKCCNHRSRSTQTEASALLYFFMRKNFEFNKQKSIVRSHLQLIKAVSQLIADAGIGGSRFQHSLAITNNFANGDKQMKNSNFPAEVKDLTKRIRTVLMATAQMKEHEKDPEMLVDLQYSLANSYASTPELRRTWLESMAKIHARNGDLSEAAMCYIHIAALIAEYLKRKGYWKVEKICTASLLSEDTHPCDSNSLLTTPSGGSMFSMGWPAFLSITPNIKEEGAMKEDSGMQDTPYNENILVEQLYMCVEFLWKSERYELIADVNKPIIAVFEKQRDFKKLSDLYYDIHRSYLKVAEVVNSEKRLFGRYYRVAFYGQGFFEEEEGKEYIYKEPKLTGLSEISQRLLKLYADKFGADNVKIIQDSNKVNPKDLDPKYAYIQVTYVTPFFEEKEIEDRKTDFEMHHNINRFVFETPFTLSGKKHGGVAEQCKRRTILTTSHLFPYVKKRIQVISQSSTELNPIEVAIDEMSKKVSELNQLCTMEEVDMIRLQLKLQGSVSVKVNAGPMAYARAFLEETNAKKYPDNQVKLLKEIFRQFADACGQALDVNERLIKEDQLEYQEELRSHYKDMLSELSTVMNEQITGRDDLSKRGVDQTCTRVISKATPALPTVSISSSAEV
UniProt Q96EP5, sequence (Q96EP5 whole entry, looked up): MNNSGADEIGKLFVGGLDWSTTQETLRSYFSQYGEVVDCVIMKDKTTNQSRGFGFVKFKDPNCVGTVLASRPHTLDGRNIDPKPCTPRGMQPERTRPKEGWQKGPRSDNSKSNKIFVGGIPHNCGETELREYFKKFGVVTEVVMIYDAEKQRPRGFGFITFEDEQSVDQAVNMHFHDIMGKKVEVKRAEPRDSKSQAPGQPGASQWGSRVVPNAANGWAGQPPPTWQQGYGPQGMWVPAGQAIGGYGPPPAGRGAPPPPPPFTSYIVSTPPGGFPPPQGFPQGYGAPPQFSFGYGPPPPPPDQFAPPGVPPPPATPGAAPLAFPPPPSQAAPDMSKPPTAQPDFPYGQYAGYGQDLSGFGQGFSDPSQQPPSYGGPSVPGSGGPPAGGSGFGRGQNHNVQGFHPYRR
UniProt Q8NI60, sequence (Q8NI60 whole entry, looked up): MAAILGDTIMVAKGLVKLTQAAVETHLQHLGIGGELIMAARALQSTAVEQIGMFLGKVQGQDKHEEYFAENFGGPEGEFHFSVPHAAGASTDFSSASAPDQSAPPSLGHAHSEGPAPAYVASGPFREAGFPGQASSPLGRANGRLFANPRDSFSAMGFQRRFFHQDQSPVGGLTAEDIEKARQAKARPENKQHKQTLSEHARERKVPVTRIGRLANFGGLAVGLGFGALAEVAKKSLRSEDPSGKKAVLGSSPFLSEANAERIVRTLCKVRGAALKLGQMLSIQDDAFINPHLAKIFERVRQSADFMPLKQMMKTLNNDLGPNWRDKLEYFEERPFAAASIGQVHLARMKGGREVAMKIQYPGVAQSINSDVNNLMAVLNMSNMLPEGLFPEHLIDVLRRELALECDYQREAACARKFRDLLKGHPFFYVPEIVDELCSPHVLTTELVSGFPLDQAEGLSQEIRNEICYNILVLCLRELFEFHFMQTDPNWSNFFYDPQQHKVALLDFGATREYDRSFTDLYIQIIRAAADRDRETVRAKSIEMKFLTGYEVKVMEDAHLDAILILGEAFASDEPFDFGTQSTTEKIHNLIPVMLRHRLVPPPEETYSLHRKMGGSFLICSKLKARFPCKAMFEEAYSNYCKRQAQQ
UniProt Q96MX0, sequence (Q96MX0 whole entry, looked up): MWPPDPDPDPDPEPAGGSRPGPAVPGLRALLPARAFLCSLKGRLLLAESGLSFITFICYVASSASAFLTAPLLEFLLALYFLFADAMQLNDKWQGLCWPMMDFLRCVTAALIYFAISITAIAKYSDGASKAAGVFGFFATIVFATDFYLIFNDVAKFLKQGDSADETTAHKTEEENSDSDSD

Row | Target | log2 fold change (ibrutinib) | log2 fold change [1] | log2 fold change (ralimetinib) | log2 fold change [2] | log2 fold change [3] | log2 fold change [4] | log2 fold change [5] | log2 fold change [6] | log2 fold change [7] | log2 fold change [8] | log2 fold change (vemurafenib) | log2 fold change [9] | log2 fold change (barasertib) | log2 fold change [10] | log2 fold change (volasertib) | log2 fold change [11] | log2 fold change [12] | log2 fold change [13] | log2 fold change (saracatinib) | log2 fold change (sotrastaurin)
1 | CYP24A1 (UniProt Q07973) | 0.01 | -0.036 | -0.03 | -0.159 | 0.019 | -0.05 | -0.051 | 0.183 | 0.007 | -0.067 | 0.065 | -0.01 | -0.055 | 0.166 | 0.006 | -0.212 | -0.499 (active) | 0.268 | 0.056 | 0
2 | CNP (UniProt P09543) | 0.024 | 0.01 | 0.028 | 0.019 | 0.022 | 0.042 | 0.038 | -0.018 | -0.015 | 0.01 | 0.005 | -0.011 | 0.003 | -0.097 | -0.022 | 0.019 | -0.023 | -0.028 | 0.01 | -0.008
3 | DDA1 (UniProt Q9BW61) | 0.108 | -0.003 | 0 | 0.019 | -0.072 | 0.028 | 0.022 | 0.01 | 0.018 | -0.017 | -0.02 | 0.038 | -0.004 | 0.003 | 0 | 0.046 | 0 | -0.023 | 0.019 | -0.025
4 | CIB1 (UniProt Q99828) | 0.096 | -0.137 | 0.004 | -0.056 | -0.027 | 0.007 | -0.041 | 0.042 | -0.003 | -0.066 | 0.096 | 0.027 | 0.155 | -0.013 | 0.008 | -0.047 | -0.028 | -0.028 | 0.017 | -0.077
5 | CMTM3 (UniProt Q96MX0) | -0.036 | 0.036 | 0.093 | 0.104 | -0.022 | 0.052 | -0.06 | 0.06 | -0.039 | -0.016 | 0.053 | -0.014 | -0.04 | -0.089 | 0.014 | 0.03 | 0.053 | -0.055 | 0.012 | -0.005
6 | DOCK10 (UniProt Q96BY6) | -0.151 | 0.02 | -0.001 | -0.008 | -0.084 | -0.161 | 0.008 | 0.246 | -0.045 | 0.022 | 0.095 | -0.008 | -0.054 | 0.085 | 0.027 | 0.043 | -0.747 (active) | 0.387 | 0.001 | 0.007
7 | COQ8A (UniProt Q8NI60) | -0.061 | 0.611 (active) | 0.143 | 0.115 | -0.009 | -0.139 | -0.074 | -0.04 | 0 | -0.068 | 0.036 | -0.009 | 0.134 | 0.026 | -0.026 | -0.029 | -0.214 | 0.573 (active) | 0.697 (active) | 0.016
8 | DAZAP1 (UniProt Q96EP5) | -0.031 | -0.011 | -0.124 | 0.133 | -0.023 | -0.062 | -0.015 | -0.359 (active) | -0.031 | -0.009 | 0.036 | 0.043 | -0.017 | 0.016 | 0.011 | 0.065 | 0.129 | 0.032 | 0.003 | -0.109
